In PubChem BioAssay (EPA / NIEHS) one finds outcome and AC50 data, which are given here for eleven compounds.

Read-out in test [1]: Collagen I, COL1A1 (gene 1277)
The test can be described thus: BSK_MyoF_CollagenI: BioMAP Diversity Plus: MyoF Assay for Collagen I Biomarker Activity (AID 2284238). Conditions: primary human lung fibroblasts. The method in brief: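 Measured by ELISA: Collagen I from human lung fibroblasts 24 h after compound addition, analysed for signal gain with DMSO as baseline; overt toxicity read from SRB staining of parallel cultures at the same time.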

Read-out in test [2]: Collagen III, COL3A1 (gene 1281)
The test can be described thus: BSK_MyoF_CollagenIII: BioMAP Diversity Plus: MyoF Assay for Collagen III Biomarker Activity (AID 2284239). Conditions: primary human lung fibroblasts. An outline of the steps:
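Multiplexed cell assay in lung fibroblasts, harvested at 24 h post-dose. Collagen III detected by ELISA, with positive-direction fitting relative to DMSO vehicle.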

Read-out in test [3]: Interleukin 17F (IL17F), IL17F (gene 112744)
The test can be described thus: BSK_BT_xIL17F: BioMAP Diversity Plus: BT Assay for Interleukin 17F (IL17F) Biomarker Activity (AID 2284243). Conditions: primary human B cells with PBMC. The method in brief:
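Luminex readout of IL-17F secretion, 24 h; cells: human B cells with PBMC; positive-direction analysis, DMSO control.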

Read-out in test [4]: Interleukin 2 (IL2), IL2 (gene 3558)
The test can be described thus: BSK_BT_xIL2: BioMAP Diversity Plus: BT Assay for Interleukin 2 (IL2) Biomarker Activity (AID 2284245). Conditions: primary human B cells with PBMC. The method in brief:
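Readout: supernatant IL-2 via Luminex xMAP after 24 h chemical dosing of a B cell/PBMC primary human co-culture. DMSO serves as negative control and baseline; increases in signal were fitted.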

Read-out in test [5]: Basic fibroblast growth factor (bFGF), FGF2 (gene 2247)
The test can be described thus: BSK_MyoF_bFGF: BioMAP Diversity Plus: MyoF Assay for Basic fibroblast growth factor (bFGF) Biomarker Activity (AID 2284246). Particulars: primary human lung fibroblasts. An outline of the steps:
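Primary human lung fibroblast culture, 24 h compound exposure; ELISA read-out of bFGF. Positive-direction fit vs DMSO baseline. Cytotoxicity: SRB stain (0.1% SRB, 10% TCA fixation, 560 nm) in parallel wells.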

Read-out in test [6]: Collagen IV, COL4A1 (gene 1282)
The test can be described thus: BSK_MyoF_CollagenIV: BioMAP Diversity Plus: MyoF Assay for Collagen IV Biomarker Activity (AID 2284247). Conditions: primary human lung fibroblasts. The method in brief:
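ELISA read-out of Collagen IV in lung fibroblast cultures, 24 h post-dosing; gain of signal relative to DMSO vehicle baseline defines activity.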

Test [7] in a line: TAMU_PeakParms_SingleDonor1434_QT: Texas A&M University (TAMU) 1.5-hr Human Induced Pluripotent Stem Cell (iPSC)-derived Cardiomyocytes Calcium (Ca+2) Flux Assay for Cardiotoxicity: QT (decay-rise ratio) (AID 2284235; active = hit-call score of the fitted dose curve at least 0.9, where 1 is the maximum). The method in brief:
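Decay/rise ratio of calcium-flux fluorescence scored after 90 min exposure (37C) of donor 1434 iPSC cardiomyocytes to 0.2–100 uM (0.5% DMSO). Beat-cessation and severe-notch points removed; POD is EC05, a 5% rise over DMSO.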

Read-out in test [8]: Monokine induced gamma interferon (MIG), CXCL9 (gene 4283)
The test can be described thus: BSK_KF3CT_MIG: BioMAP Diversity Plus: KF3CT Assay for Monokine induced gamma interferon (MIG) Biomarker Activity (AID 2284248). Particulars: primary human keratinocytes with fibroblasts. An outline of the steps:
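MIG in dosed human skin co-cultures was measured by ELISA at 24 h, relative to DMSO.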

Read-out in test [9]: Vascular cell adhesion molecule 1 (VCAM1), VCAM1 (gene 7412)
The test can be described thus: BSK_BF4T_VCAM1: BioMAP Diversity Plus: BF4T Assay for Vascular cell adhesion molecule 1 (VCAM1) Biomarker Activity (AID 2284249). Particulars: primary human bronchial epithelial cells with fibroblasts. An outline of the steps: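 Cell-surface VCAM-1 quantified by ELISA after 24 h chemical exposure of human bronchial epithelial/dermal fibroblast co-cultures, with SRB staining in parallel wells for cytotoxicity; DMSO baseline, positive-direction fitting.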

Read-out in test [10]: Collagen I, COL1A1 (gene 1277)
The test can be described thus: BSK_hDFCGF_CollagenI: BioMAP Diversity Plus: hDFCGF Assay for Collagen I Biomarker Activity (AID 2284250). Conditions: primary human foreskin fibroblasts. The method in brief:
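ELISA read-out of Collagen I in human dermal foreskin fibroblast cultures, 24 h after dosing. Gain of signal versus DMSO vehicle defines activity.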

Read-out in test [11]: Interferon-inducible T-cell alpha chemoattractant (ITAC), CXCL11 (gene 6373)
The test can be described thus: BSK_hDFCGF_ITAC: BioMAP Diversity Plus: hDFCGF Assay for Interferon-inducible T-cell alpha chemoattractant (ITAC) Biomarker Activity (AID 2284251). Conditions: primary human foreskin fibroblasts. The method in brief:
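Chemical dosing of primary human foreskin fibroblast cultures preceded ELISA measurement of I-TAC at 24 h. Response was analysed in the positive direction using DMSO as baseline, while parallel SRB staining measured cytotoxicity.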

Read-out in test [12]: Plasminogen activator inhibitor-1 (PAI1), SERPINE1 (gene 5054)
The test can be described thus: BSK_KF3CT_PAI1: BioMAP Diversity Plus: KF3CT Assay for Plasminogen activator inhibitor-1 (PAI1) Biomarker Activity (AID 2284252). Conditions: primary human keratinocytes with fibroblasts. The method in brief:
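Keratinocyte + dermal fibroblast co-culture (human primary); 24 h post-dose; PAI-1 by ELISA; gain-of-signal fit vs DMSO control.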

Each structure is given as a SMILES string. Inconclusive results are not listed. Active and inactive are the calls of the source. The calls were made as follows, unless noted: active = hit-call score of the fitted dose curve at least 0.9, where 1 is the maximum; inactive = score below 0.9.

What is called AC50 is the concentration giving half of the maximal activity seen. As for `c1ccc2c(c1)-c1ccc3ccc4cccc5cc-2c1c3c45`, the outcome in test [1], in test [3] and in test [5] was inactive. In addition, the figures for the AC50 in test [2], in [4] and in [6] were 10 µM (active), 0.709 µM (active) and 0.0918 µM (active), respectively.

For `C=C1CC/C=C(\C)CC[C@@H]2[C@@H]1CC2(C)C`, the AC50 was 25.7 µM (active) in [1], 30.1 µM (active) in test [2], 34.7 µM (active) in test [5] and 23.8 µM (active) in [6]. In addition, the outcome in test [3] and in test [4] was inactive.

Regarding `CCOC(=O)C=Cc1ccccc1`, the result in [1], in test [2], in test [3], in [4], in test [5] and in test [6] was inactive.

Regarding `CC(=O)OC(C)(C)C1CC=C(C)CC1` (stereo unspecified), the outcome in test [1], in test [2], in test [3], in [4], in [5] and in test [6] was inactive.

Consider `O=S1(=O)CC(Cl)(Cl)C(Cl)(Cl)C1`, for which the AC50 in [1] is 1.52 µM (active); in test [2] it was 1.89 µM (active); in test [3], 0.515 µM (active); in [4], 0.703 µM (active); in test [5], 2.06 µM (active); in test [6] it was 1.85 µM (active).

As for `CNC(=C[N+](=O)[O-])NCCSCc1ccc(CN(C)C)o1`, the outcome in [7] was inactive.

Turning to `c1ccc(Sc2ccccc2)cc1`, the half-maximal activity concentration (AC50) in [1] is 30.3 µM (active); in test [2], 34.2 µM (active); in [5], 31.9 µM (active); in test [6], 32.6 µM (active). In addition, the result in test [3] and in test [4] was inactive.

Consider `COc1ccccc1NC(=O)CC(C)=O`, for which the result in test [1], in [2], in [3], in test [4], in test [5] and in test [6] was inactive.

On to `NC(=O)c1c(Cl)cccc1Cl`, for which the result in [1], in test [2], in test [3], in [4], in test [5] and in [6] was inactive.

`O=C1OC2(c3ccc(O)cc3Oc3cc(O)ccc32)c2ccccc21`: the outcome in test [1], in test [2], in test [3], in test [4], in [5] and in test [6] was inactive.

On to `C=C(C)C(=O)OCCC(F)(F)C(F)(F)C(F)(F)C(F)(F)C(F)(F)C(F)(F)C(F)(F)C(F)(F)F`, for which the outcome in test [1], in test [2], in test [3], in test [4], in test [5] and in test [6] was inactive. For the same compound, the result in test [8], in [9], in [10], in test [11] and in test [12] was inactive.
